High-throughput results from PubChem.
Sampled rows, rich in hits. Any-hit rate of the full collection: about 4.1%.
DAX1 inh-1 = inhibitors of DAX1 repression of SF-1 activated StAR promoter; 370,000 tested, 1.1% active; inhibition, % at 6.8 µM; HEK293T StAR-luciferase reporter, SF-1/DAX-1 repression relief;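 active = inhibition above the mean over all tested compounds plus 3 SD, cut at about 3.6% in these data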;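 note: 0% = DAX-1 cells with DMSO and 100% = cells lacking DAX-1 with DMSO; higher inhibition means more luminescence from relief of DAX-1 repression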
ssDAF12 agonist = activators of S. stercoralis DAF-12 nuclear receptor. HEK293 ssDAF-12/GRIP1 lit1-tk-luc reporter, luminescence; % of 3 µM dafachronic acid response. activation, % at 6.8 µM. 370,000 tested, 1% active. AID 652126;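 active = activation above the mean over all tested compounds plus 3 SD, cut at about 0.9% in these data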;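 note: 0% = DMSO-only wells and 100% = 3 µM delta7-dafachronic acid wells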
hcDAF12 agonist = activates DAF-12 receptor from parasite H. contortus; HEK293 hcDAF-12 lit1-tk-luc reporter, luminescence; 0% DMSO, 100% Δ7-dafachronic acid; activation, % at 6.8 µM; 370,000 tested, 1.4% active; AID 652067;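 active = activation above the mean of all tested compounds plus 3 SD, cut at about 5.5% in these data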;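 note: 100% = response to 3 µM Δ7-dafachronic acid high control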
DAX1 inh-2 = inhibitors of human orphan nuclear receptor DAX1 (NR0B1); P51843; HEK293 Gal4-DAX1 luciferase reporter, luminescence; inhibition, % at 6.75 µM; 340,000 tested, 0.99% active; AID 504766;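 active = inhibition above the mean over all tested compounds plus 3 SD, cut at about 4.2% in these data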;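 note: 0% = DAX1-transfected cells with DMSO and 100% = empty-vector control cells with DMSO; inhibition shows as a rise in luminescence from relieved DAX1 repression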
Target sequence (P51843 207-470 limits assumed): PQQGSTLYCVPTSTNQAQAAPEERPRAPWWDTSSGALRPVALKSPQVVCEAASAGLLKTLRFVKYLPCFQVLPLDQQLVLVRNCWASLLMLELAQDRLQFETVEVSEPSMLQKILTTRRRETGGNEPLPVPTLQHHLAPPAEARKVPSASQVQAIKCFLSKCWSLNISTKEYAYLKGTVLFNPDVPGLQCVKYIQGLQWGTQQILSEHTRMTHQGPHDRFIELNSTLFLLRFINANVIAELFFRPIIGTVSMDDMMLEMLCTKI
hgDAF-12 ag = agonists of H. glycines DAF-12 nuclear receptor. HEK293 GAL4-hgDAF12 UAS-luciferase reporter, agonist luminescence; normalized to butyrate control. activation, % at 6.8 µM. 370,000 tested, 1.8% active. AID 687014;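 active = activation above a cutoff set at the mean of all screened compounds plus 3 SD, cut at about 10% in these data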;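 note: 0% = DMSO wells and 100% = sodium butyrate wells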
* hit, by the source's call.

How did COc1ccccc1-c1cccc2c3c([nH]c12)[C@@H]1C[C@H]2[C@@H](CN1CC3)[C@H](C)ON2C do in these assays?
DAX1 inh-1: -0.5; ssDAF12 agonist: -0.7; hcDAF12 agonist: -0.7; hgDAF-12 ag: 0.9

What do the screens show for `Cc1ccc2nc(NC(=O)C3CCCN(S(=O)(=O)c4cnc[nH]4)C3)sc2c1` (stereo unspecified)?
DAX1 inh-1: 3.0; ssDAF12 agonist: -0.9; hcDAF12 agonist: 3.4; DAX1 inh-2: 6.3*; hgDAF-12 ag: 8.4

Results for COc1ccc(NC(=O)Nc2cccc(C)n2)c(OC)c1 ?
DAX1 inh-1: 1.5; ssDAF12 agonist: -0.5; hcDAF12 agonist: 2.3; DAX1 inh-2: -1.4; hgDAF-12 ag: 0.9

What do the screens show for `O=C1CS/C(=N\NC(=O)c2ccccc2)N1`?
DAX1 inh-1: -0.1; ssDAF12 agonist: -1.5; hcDAF12 agonist: -1.7; hgDAF-12 ag: 0.2

How did O=C(NCc1ccc2c(c1)OCO2)OCc1ccccc1 do in these assays?
DAX1 inh-1: 4.0*; ssDAF12 agonist: -0.7; hcDAF12 agonist: 2.2; hgDAF-12 ag: 7.3

What do the screens show for `CCOc1cc(N2CCOCC2)c(OCC)cc1NC(=O)Cn1cnnn1`?
DAX1 inh-1: 0.7; ssDAF12 agonist: -1.0; hcDAF12 agonist: -0.3; DAX1 inh-2: -0.1; hgDAF-12 ag: -1.1

Results for CCC(C)(C)NC(=O)C1CCN(c2nc(OC)nc(OC)n2)CC1 ?
DAX1 inh-1: -0.4; ssDAF12 agonist: -0.8; hcDAF12 agonist: -1.3; DAX1 inh-2: 6.1*; hgDAF-12 ag: -3.4

How did Cc1ccc(OCC(=O)N/N=C\c2ccc(O)cc2)c([N+](=O)[O-])c1 do in these assays?
DAX1 inh-1: -0.1; ssDAF12 agonist: -1.5; hcDAF12 agonist: -1.5; DAX1 inh-2: -0.8; hgDAF-12 ag: 0.9

What do the screens show for `CCOC(=O)c1c(C)[nH]c(C(=O)OCc2ccc(C)cc2)c1C`?
DAX1 inh-1: 4.2*; ssDAF12 agonist: 0.3; hcDAF12 agonist: 0.7; DAX1 inh-2: 0.4; hgDAF-12 ag: 4.1

Results for O=C(CCn1nnc2ccccc21)N1CCN(c2ccccc2)CC1 ?
DAX1 inh-1: 0.2; ssDAF12 agonist: -0.9; hcDAF12 agonist: -1.2; DAX1 inh-2: 0.1; hgDAF-12 ag: 4.5

Results for CCCNC(=S)NC1CCCC1 ?
DAX1 inh-1: -0.1; ssDAF12 agonist: -0.1; hcDAF12 agonist: 2.2; DAX1 inh-2: -0.4; hgDAF-12 ag: 1.7

What do the screens show for `O=C(/C=C/Nc1ccccc1O)c1ccco1`?
DAX1 inh-1: -0.3; ssDAF12 agonist: 0.0; hcDAF12 agonist: 0.5; DAX1 inh-2: 2.8; hgDAF-12 ag: 4.0

How did CCCCOC(=O)c1cccnc1 do in these assays?
DAX1 inh-1: 0.6; ssDAF12 agonist: -1.2; hcDAF12 agonist: 0.6; DAX1 inh-2: 1.5; hgDAF-12 ag: 2.2

What do the screens show for `Nc1ccccc1Sc1nc2ccccc2[nH]1`?
DAX1 inh-1: 2.8; ssDAF12 agonist: -0.2; hcDAF12 agonist: 8.9*; DAX1 inh-2: -0.1; hgDAF-12 ag: 0.8

How did Cc1ccc(S(=O)(=O)Nc2cccc(-c3ccc(N4CCCCCC4)nn3)c2)c(C)c1 do in these assays?
DAX1 inh-1: 4.1*; ssDAF12 agonist: -0.6; hcDAF12 agonist: 1.5; DAX1 inh-2: 0.8; hgDAF-12 ag: 10.0

What do the screens show for `O=S(=O)(Nc1cccc(-c2ccc(N3CCCCCC3)nn2)c1)c1ccc(C(F)(F)F)cc1`?
DAX1 inh-1: 0.5; ssDAF12 agonist: -0.3; hcDAF12 agonist: 6.4*; DAX1 inh-2: 0.1; hgDAF-12 ag: 4.8

How did O=C(Nc1nccs1)c1cc(Cl)ccc1[N+](=O)[O-] do in these assays?
DAX1 inh-1: -0.4; ssDAF12 agonist: -0.8; hcDAF12 agonist: 1.5; DAX1 inh-2: -0.5; hgDAF-12 ag: 2.5

What do the screens show for `NNC(=O)c1nnsc1-c1csnn1`?
DAX1 inh-1: 1.9; ssDAF12 agonist: 0.6; hcDAF12 agonist: 5.4; DAX1 inh-2: 4.0; hgDAF-12 ag: 10.5*

What do the screens show for `O=C1N=c2ccccc2=C1c1sc(=S)n(NC(=O)c2ccccc2)c1O`?
DAX1 inh-1: 0.7; ssDAF12 agonist: 1.0*; hcDAF12 agonist: 3.3; DAX1 inh-2: 0.4; hgDAF-12 ag: 2.1

What do the screens show for `COCC(=O)Nc1ccccc1-c1ccccc1`?
DAX1 inh-1: 0.9; ssDAF12 agonist: -0.8; hcDAF12 agonist: -1.8; DAX1 inh-2: 1.1; hgDAF-12 ag: 11.4*

How did Cc1cc(C)cc(NC(=O)N2CCCN(c3c(Cl)cncc3Cl)CC2)c1 do in these assays?
DAX1 inh-1: 0.3; ssDAF12 agonist: 1.8*; hcDAF12 agonist: 5.1; DAX1 inh-2: -0.7; hgDAF-12 ag: 2.5

What do the screens show for `C/C(CC(C)C)=N/Nc1ccc([N+](=O)[O-])cc1[N+](=O)[O-]`?
DAX1 inh-1: 1.0; ssDAF12 agonist: 0.3; hcDAF12 agonist: 3.8; DAX1 inh-2: -0.5; hgDAF-12 ag: 2.3

What do the screens show for `COc1ccc(-n2c(COc3ccc(Cl)cc3)nnc2SCc2nc3ccccc3[nH]2)cc1`?
DAX1 inh-1: -0.5; ssDAF12 agonist: -1.5; hcDAF12 agonist: -2.4; hgDAF-12 ag: -0.7

What do the screens show for `Oc1ccc2ccccc2c1N=Nc1ccccc1F`?
DAX1 inh-1: -0.4; ssDAF12 agonist: -0.7; hcDAF12 agonist: 6.4*; DAX1 inh-2: 0.6; hgDAF-12 ag: 0.5

How did CC(=O)Nc1ccc(-c2cc(C(=O)O)c3cc4ccccc4cc3n2)cc1 do in these assays?
DAX1 inh-1: -0.3; ssDAF12 agonist: 1.8*; hcDAF12 agonist: 5.9*; DAX1 inh-2: 1.3; hgDAF-12 ag: 3.0

What do the screens show for `COC(=O)c1sc2nc(CSc3nc4ccc(C)cc4[nH]3)[nH]c(=O)c2c1C`?
DAX1 inh-1: 0.4; ssDAF12 agonist: -0.7; hcDAF12 agonist: 6.1*; DAX1 inh-2: -0.7; hgDAF-12 ag: -0.5

What do the screens show for `Cc1cc(C)c2nc(/N=C(\N)NC(=O)Nc3ccccc3)nc(C)c2c1`?
DAX1 inh-1: -0.6; ssDAF12 agonist: -1.8; hcDAF12 agonist: -3.8; DAX1 inh-2: -0.7; hgDAF-12 ag: -1.1

How did CCOc1ccc(NC(=O)CN2CCN(c3ccc(F)cc3)CC2)cc1S(=O)(=O)N1CCCC1 do in these assays?
DAX1 inh-1: -0.5; ssDAF12 agonist: 1.0*; hcDAF12 agonist: -0.3; DAX1 inh-2: 1.4; hgDAF-12 ag: -0.7

Results for Cc1ccc2cc(CCNC(=O)c3ccco3)c(=O)[nH]c2c1C ?
DAX1 inh-1: 4.4*; ssDAF12 agonist: -0.5; hcDAF12 agonist: 6.5*; DAX1 inh-2: 2.6; hgDAF-12 ag: 12.9*

How did NC(=S)N/N=C/c1c[nH]c2ccccc12 do in these assays?
DAX1 inh-1: -0.5; ssDAF12 agonist: 1.8*; hcDAF12 agonist: 4.9; DAX1 inh-2: -1.3; hgDAF-12 ag: 0.8

Results for Cc1cc(Oc2nc3c(C)cccn3c(=O)c2/C=C(\C#N)S(=O)(=O)c2ccccc2)ccc1Cl ?
DAX1 inh-1: 0.8; ssDAF12 agonist: 0.7; hcDAF12 agonist: 6.2*; DAX1 inh-2: 0.2; hgDAF-12 ag: 3.9

Results for NC(=O)c1ccc(-c2noc(-c3cccc(Cl)c3)n2)cc1 ?
DAX1 inh-1: 0.5; ssDAF12 agonist: -0.4; hcDAF12 agonist: -1.1; DAX1 inh-2: 1.4; hgDAF-12 ag: 4.8
